Experimental findings from PubChem BioAssay AID1345085 (National Center for Advancing Translational Sciences (NCATS), 2018) are described below.

Inconclusive results are not listed. Unmarked numbers belong to inactive results. Active and inactive are the calls of the source. The call rests on the fitted dose curve; in most records, active means well fitted cell-killing curve with a large enough effect; inconclusive means small, poorly fitted or top-dose-only effect, or effect the other way; inactive means no such curve, though single readings can be large or run the other way.
On the % scale 0 is the no-effect control and ±100 the full control effect; potency means the concentration at half of the fitted maximal effect.

This assay relates to Tov-21-G. In words: Confirmatory qHTS for gynecologic anti-cancer compounds from libraries of approved drugs and bioactive compounds. Further: nearly all actives have a fitted effect of over 55% in size. The settings on record: gynecologic cancer cell panel viability, ATPlite luminescence, 48 h; series mostly up to 57.7 µM; activity change, negative = viability loss: at the top concentration. In a few lines: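 Seeding 1,000 cells per well preceded overnight (16 h) attachment, after which 48 h drug treatment across 57.5 uM–0.977 nM (11 points) was applied. Remaining cellular ATP, detected by ATPlite luminescence, defined IC50.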
In general terms: In qHTS, concentration-response curves come from the screen itself.
As to `O=C(O)Cc1ccccc1`, the “activity change, negative = viability loss” value was 25.4%.

`CCN1CCN(C(=O)Cc2ccc(Nc3ncc(F)c(Nc4ccc(C(=O)Nc5ccccc5Cl)cc4)n3)cc2)CC1`: the “activity change, negative = viability loss” value is -3.78%.

For the compound `C/C=C(/C)C(=O)O[C@H]1C(C)=C2[C@H]([C@@H]1OC(=O)CCCCCCC)[C@@](C)(OC(C)=O)C[C@H](OC(=O)CCC)[C@@]1(O)[C@H]2OC(=O)[C@@]1(C)O`, the Potency is 13.7 µM (active).

Turning to `Cc1sc2c(c1C)C(c1ccc(Cl)cc1)=NC(CC(=O)OC(C)(C)C)c1nnc(C)n1-2` (stereo unspecified), the Potency is 1.22 µM (active).

On to `CCNC(=O)C[C@@H]1N=C(c2ccc(Cl)cc2)c2cc(OC)ccc2-n2c(C)nnc21`, for which the Potency is 0.685 µM (active).

Take `CCOc1ccccc1-n1c(C(C)N2CCN(C(=O)COc3ccc(Cl)cc3)CC2)nc2ccccc2c1=O` (stereo unspecified): the Potency is 1.72 µM (active).
